The values that follow come from the antibiotic and cytotoxicity screens of Wong et al. (2023).

Out of some 39,000 compounds screened, about 3,300 (8.5%) were called active. The entries come from a sample that favours actives as a whole.

This test relates to HepG2. The test can be described thus: cytotoxicity call (relative viability < 0.9). The note with it: 10 µM.
Consider `C[C@@H]1CCCCO[C@@H](CN(C)S(=O)(=O)c2cccs2)[C@@H](C)CN([C@@H](C)CO)C(=O)c2cc(NC(=O)Nc3ccc(F)cc3)ccc2O1`, for which the cytotoxicity call is “inactive”.
Then `Cc1noc(C)c1S(=O)(=O)N(C)C[C@H]1Oc2c(NC(=O)c3cnccn3)cccc2C(=O)N([C@H](C)CO)C[C@H]1C`, with “inactive”; and `C[C@H](CO)N1C[C@H](C)[C@@H](CN(C)C(=O)C2CCCCC2)OCCCC[C@H](C)Oc2ccc(NC(=O)NC3CCCCC3)cc2C1=O`, with “inactive”.
Then `O=C(Nc1ccc2c(c1)[C@H]1C[C@H](CC(=O)N3CCc4ccccc4C3)O[C@@H](CO)[C@H]1O2)C1CCOCC1`, with “inactive”; and `CC(=O)C1CCC2C3CC=C4CC(OC(=O)CCC(=O)O)CCC4(C)C3CCC12C` (stereo unspecified), with “inactive”; and `CO[C@H]1CN(C)C(=O)c2cc(NS(=O)(=O)c3cn(C)cn3)ccc2OC[C@H](C)N(CC2CC2)C[C@H]1C`, with “inactive”.
The result for `CC(C)NC(=O)Nc1ccc2c(c1)C(=O)N([C@@H](C)CO)C[C@H](C)[C@@H](CN(C)S(C)(=O)=O)OCCCC[C@H](C)O2` reads “inactive”.
As for `C[C@H]1CN([C@@H](C)CO)C(=O)c2cc(NC(=O)C3CC3)ccc2O[C@H]1CN(C)C(=O)NC1CCCCC1`, the cytotoxicity call is “inactive”.
Then `C[C@@H]1CN([C@H](C)CO)C(=O)c2cccc(NC(=O)C3CC3)c2O[C@@H]1CN(C)C(=O)Nc1ccc2c(c1)OCO2`, with “inactive”; and `CC1(C)CC[C@]2(C(=O)O[C@H]3O[C@@H](CO)[C@@H](O)[C@@H](O)[C@@H]3O)CC[C@]3(C)C(=CC[C@H]4[C@@]5(C)C[C@@H](O)[C@H](O[C@H]6O[C@H](C(=O)O)[C@@H](O)[C@@H](O)[C@@H]6O)C(C)(C)[C@@H]5CC[C@]43C)[C@@H]2C1`, with “inactive”.
In the case of `O=C(O)CN1CCCCCC1=O`, the cytotoxicity call was “inactive”.
The result for `C[C@H](CO)N1C[C@H](C)[C@H](CN(C)Cc2ccc(C(=O)O)cc2)Oc2ccc(NC(=O)Nc3cccc4ccccc34)cc2C1=O` reads “inactive”; that for `O=C1CN(S(=O)(=O)Cc2ccccc2)C[C@@H]2[C@@H](c3ccc(C#Cc4ccc(F)cc4)cc3)[C@@H](CO)N12`, “active”; that for `C[C@H](CO)N1C[C@H](C)[C@H](CN(C)S(=O)(=O)c2ccc(F)cc2)Oc2ccc(NC(=O)Nc3cccc4ccccc34)cc2CC1=O`, “active”.
The result for `CC(C)NC(=O)N(C)C[C@@H]1OCc2cnnn2CCCC(=O)N([C@H](C)CO)C[C@H]1C` reads “inactive”; that for `Fc1ccccc1[C@H]1Nc2ccc3ccccc3c2[C@H]2C=CC[C@@H]21`, “inactive”; that for `C[C@@H]1CCCCO[C@@H](CN(C)S(=O)(=O)c2ccc(Cl)cc2)[C@H](C)CN([C@@H](C)CO)C(=O)c2cc(NC(=O)NC3CCCCC3)ccc2O1`, “inactive”.
Consider `COc1ccc(-c2cnc3c(c2)C(=O)N([C@H](C)CO)C[C@H](C)[C@H](CN(C)C(=O)C2CCOCC2)O3)cc1`, for which the cytotoxicity call is “inactive”.
As to `C[C@@H]1CN([C@@H](C)CO)C(=O)c2cc(C#Cc3ccccc3)cnc2O[C@@H]1CN(C)S(=O)(=O)c1ccccc1F`, the cytotoxicity call is “active”.
As for `Cc1ccc(S(=O)(=O)N(C)C[C@H]2OCCCC[C@H](C)Oc3ccc(NC(=O)NC4CCCCC4)cc3C(=O)N([C@H](C)CO)C[C@H]2C)cc1`, the cytotoxicity call is “inactive”.
For `C[C@@H]1CN([C@@H](C)CO)C(=O)c2cc(NC(=O)Nc3ccc(C(F)(F)F)cc3)ccc2O[C@@H]1CN(C)Cc1ccc2c(c1)OCO2`, the cytotoxicity call is “active”.
Then `CC(=O)NCCCC[C@@H]1NC(=O)[C@@H]2C[C@H](C(=O)NCCCCN(C)C)[C@H](c3cccc(OCCO)c3)N2C1=O`, with “inactive”; and `COc1ccc(CN(C)C[C@H]2OCCCC[C@H](C)Oc3ccc(NC(=O)C4CCCCC4)cc3C(=O)N([C@@H](C)CO)C[C@H]2C)cc1`, with “inactive”; and `C[C@@H]1CN([C@H](C)CO)C(=O)c2cccc(NC(=O)c3cnccn3)c2O[C@@H]1CN(C)Cc1ccccc1`, with “inactive”.
Then `C[C@@H]1CN([C@@H](C)CO)C(=O)c2cccc(NS(=O)(=O)c3cn(C)cn3)c2O[C@@H]1CN(C)Cc1ccc(C(=O)Nc2ccccc2N)cc1`, with “inactive”.
`CN(C)CCCCCCNC(=O)[C@H]1C[C@H]2C(=O)NCC(=O)N2[C@H]1c1cccc(OCCO)c1`: the cytotoxicity call is “inactive”.
The result for `N[C@@H](CN1C=CC(=O)C(=O)C1)C(=O)O` reads “inactive”; that for `COc1ccc(NC(=O)N(C)C[C@@H]2Oc3c(NC(=O)C4CC4)cccc3C(=O)N([C@@H](C)CO)C[C@H]2C)cc1`, “inactive”; that for `COc1ccc(NC(=O)Nc2cccc3c2O[C@@H](CN(C)Cc2ccc(Oc4ccccc4)cc2)[C@H](C)CN([C@H](C)CO)C3=O)cc1`, “inactive”.
As for `CCCCCCCCCCCCCCCCOP(=O)([O-])OCC[N+](C)(C)C`, the cytotoxicity call was “inactive”.
As to `Cc1cccc2c1OCC[C@@H](N)C2=O`, the cytotoxicity call is “inactive”.
The result for `C[C@@H]1CN([C@H](C)CO)C(=O)c2cc(NC(=O)Cc3ccccc3)ccc2O[C@@H](C)CCCCO[C@@H]1CN(C)CC1CCCCC1` reads “inactive”; that for `COc1ccc(CN(C)C[C@@H]2OCCCC[C@H](C)Oc3ccc(NC(=O)Nc4cccc5ccccc45)cc3C(=O)N([C@H](C)CO)C[C@@H]2C)cc1`, “inactive”.
The result for `COc1ccc(NC(=O)Nc2ccc3c(c2)C(=O)N([C@H](C)CO)C[C@@H](C)[C@H](CN(C)Cc2ccc(C(F)(F)F)cc2)OCCCC[C@@H](C)O3)cc1` reads “active”; that for `CCN(CCCCOC(=O)c1ccc(OC)c(OC)c1)C(C)Cc1ccc(OC)cc1.Cl` (stereo unspecified), “active”; that for `C[C@H]1CN([C@@H](C)CO)C(=O)Cc2cc(NC(=O)Cc3cn(C)c4ccccc34)ccc2O[C@H]1CN(C)S(=O)(=O)c1cn(C)cn1`, “inactive”.
Consider `COC(=O)Cc1c(C)[nH]c2ncnn2c1=O`, for which the cytotoxicity call is “inactive”.
Then `COCC(=O)Nc1ccc2c(c1)OC[C@@H](C)N(Cc1ccccc1F)C[C@@H](C)[C@H](OC)CN(C)C2=O`, with “inactive”; and `COc1ccc(S(=O)(=O)N(C)C[C@@H]2Oc3ccc(NC(=O)NC(C)C)cc3CC(=O)N([C@@H](C)CO)C[C@@H]2C)cc1`, with “inactive”.
Regarding `O=C(Nc1cccc2cccnc12)[C@@H]1[C@H](c2cccc(Br)c2)CC(=O)N1C(=O)OCc1ccccc1`, the cytotoxicity call is “inactive”.
Then `CN(C)Cc1c(C(=O)N/N=C/c2ccncc2)nnn1-c1nonc1N`, with “active”; and `C[C@H](CO)N1C[C@H](C)[C@@H](CN(C)Cc2ccc(Oc3ccccc3)cc2)Oc2ncc(-c3ccncc3)cc2C1=O`, with “inactive”.
For `COCC#Cc1cnc2c(c1)C(=O)N([C@@H](C)CO)C[C@@H](C)[C@H](CN(C)C(=O)Nc1ccc(OC)cc1)O2`, the cytotoxicity call is “inactive”.
As for `Cc1noc(C)c1S(=O)(=O)N(C)C[C@H]1Oc2ccc(NS(C)(=O)=O)cc2C(=O)N([C@H](C)CO)C[C@H]1C`, the cytotoxicity call was “inactive”.
Then `C[C@H](CO)N1C[C@H](C)[C@H](CN(C)CC2CCCCC2)Oc2c(NC(=O)c3cnccn3)cccc2C1=O`, with “inactive”; and `NNC(=O)[C@@H](N)Cc1ccccc1`, with “inactive”; and `C[C@H](CO)N1C[C@H](C)[C@H](CN(C)S(=O)(=O)c2cccs2)Oc2ccc(NS(=O)(=O)c3ccccc3)cc2CC1=O`, with “inactive”.
As for `C[C@H]1CN([C@@H](C)CO)C(=O)Cc2cc(NC(=O)Cc3ccccc3)ccc2O[C@@H]1CN(C)Cc1ccc(-c2ccccc2)cc1`, the cytotoxicity call is “inactive”.
Regarding `O=C(C[C@@H]1CC=CCC[C@@H](Cc2ccc(F)cc2)C(=O)OC[C@@H](Cc2c[nH]c3ccccc23)NC1=O)N[C@@H](CO)Cc1ccccc1`, the cytotoxicity call is “inactive”.
Then `C[C@@H]1CCCCO[C@H](CN(C)Cc2ccc(Cl)c(Cl)c2)[C@H](C)CN([C@@H](C)CO)C(=O)c2cc(NS(=O)(=O)c3ccc(F)cc3)ccc2O1`, with “active”.
Regarding `CCS(=O)(=O)N1[C@H](CO)[C@H](c2ccccc2)C12CN(C(=O)CN(C)C)C2`, the cytotoxicity call is “inactive”.
Then `C[C@H]1CN([C@@H](C)CO)C(=O)c2cc(NC(=O)Nc3ccc(C(F)(F)F)cc3)ccc2O[C@H]1CN(C)Cc1ccc(C(=O)Nc2ccccc2N)cc1`, with “inactive”; and `COc1cc2c(cc1OC)CN(C(=O)[C@@H]1[C@H]3C(=O)O[C@H](c4ccccc4)[C@H](c4ccccc4)N3[C@H](c3ccc(OCCO)cc3)[C@@]13C(=O)Nc1ccc(C#CC4(O)CCCCCC4)cc13)CC2`, with “active”.
With `COc1ccc(S(=O)(=O)N(C)C[C@@H]2OCc3cnnn3CCCC(=O)N([C@H](C)CO)C[C@H]2C)cc1`, the cytotoxicity call was “inactive”.
As for `CCCCCCCCCCCCCCCCCCOC[C@H](COP(=O)(O)O[C@H]1[C@@H](O)[C@@H](O)[C@@H](O)C[C@@H]1OC)OC`, the cytotoxicity call is “inactive”.
The result for `C[C@H](CO)N1C[C@H](C)[C@@H](CN(C)Cc2ccccc2F)Oc2cc(C#CC3CC3)ccc2S1(=O)=O` reads “inactive”.
With `C[C@@H]1CN([C@H](C)CO)C(=O)c2cccc(NC(=O)C3CC3)c2O[C@H]1CN(C)S(=O)(=O)c1ccccc1`, the cytotoxicity call was “inactive”.
In the case of `CC1C(=O)CCC2C1(C)CCC1C2(C)CCC2(C)C3CC(C)(C)CCC3(C)CCC12C` (stereo unspecified), the cytotoxicity call is “inactive”.
Take `C[C@@H]1CN([C@H](C)CO)C(=O)Cc2cc(NC(=O)C3CCCCC3)ccc2O[C@@H]1CN(C)Cc1ccc(Cl)c(Cl)c1`: the cytotoxicity call is “inactive”.
The result for `C[C@@H]1CN([C@H](C)CO)C(=O)c2cc(NC(=O)Cc3ccccc3)ccc2O[C@@H](C)CCCCO[C@H]1CN(C)S(=O)(=O)c1ccc(F)cc1` reads “inactive”; that for `CCCCc1ccc(CC(=O)O)cc1`, “active”; that for `COc1c(O)cc2c(c1O)[C@@H]1O[C@H](CO)[C@@H](O)[C@H](O)[C@H]1OC2=O`, “inactive”.
Then `C[C@H](CO)N1C[C@H](C)[C@@H](CN(C)C(=O)Nc2ccc(F)cc2)Oc2ccc(NS(C)(=O)=O)cc2C1=O`, with “inactive”.
Consider `C[C@H](CO)N1C[C@H](C)[C@H](CN(C)Cc2ccc3c(c2)OCO3)Oc2ccc(NS(C)(=O)=O)cc2C1=O`, for which the cytotoxicity call is “inactive”.
Turning to `CCN(CC)Cc1ccc(Nc2ccnc3cc(Cl)ccc23)cc1O.Cl.Cl`, the cytotoxicity call is “active”.
`C[C@H](CO)N1C[C@H](C)[C@H](CN(C)C(=O)Nc2ccc(F)cc2)OCCCC[C@H](C)Oc2ccc(NS(=O)(=O)c3ccc(F)cc3)cc2C1=O`: the cytotoxicity call is “inactive”.
The result for `Cc1noc(C)c1S(=O)(=O)N(C)C[C@H]1OCCCC[C@H](C)Oc2ccc(NC(=O)Nc3ccc(C(F)(F)F)cc3)cc2C(=O)N([C@H](C)CO)C[C@@H]1C` reads “inactive”.
